Results on one sequence are retold here after PMC7862700, “An all-to-all approach to the identification of sequence-specific readers for epigenetic DNA modifications on cytosine”.

Holding throughout (test): DAPPL (digital affinity profiling via proximity ligation, sequencing); 10 mM Tris-HCl pH 7.5, 50 mM NaCl, 1 mM DTT, 4% glycerol, room temperature, 30 min; GST-TFs on glutathione beads, 16-mer random dsDNA library, 0.1% formaldehyde crosslink after washing; high values mean tight binding
One test deals with T1, FEV (Homo sapiens, UniProt Q99581 1-238).
T1 sequence: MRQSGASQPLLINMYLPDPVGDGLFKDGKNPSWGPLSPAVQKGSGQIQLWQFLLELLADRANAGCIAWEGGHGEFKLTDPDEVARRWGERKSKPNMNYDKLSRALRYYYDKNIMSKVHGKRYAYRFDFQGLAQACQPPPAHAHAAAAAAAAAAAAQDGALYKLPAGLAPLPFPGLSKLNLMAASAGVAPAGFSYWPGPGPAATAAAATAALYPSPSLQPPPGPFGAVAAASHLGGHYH
The following applies: protein: recombinant; tags: N-terminal GST; dsDNA, one strand shown. The method, boiled down:
(§1)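 A tag-only sample was pooled with DNA-barcoded human transcription factors that had been expressed in yeast as GST fusions and captured on glutathione beads. The pools were incubated for 30 min at room temperature with 200 nmole of a random double-stranded 16-mer DNA library in Tris/NaCl/DTT/glycerol buffer, then washed, crosslinked with 0.1% formaldehyde, proximity-ligated (BsaI/T4 ligase, 1 h, 37 °C), PCR-amplified and sequenced on an Illumina NextSeq500. Binding signal is each hexamer's read frequency for a factor divided by its frequency for the tag-only sample.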

For a further test, the target named is ETV5 (Homo sapiens, UniProt P41161 1-510). The following applies: protein: recombinant; tags: N-terminal GST; dsDNA, one strand shown. The method, boiled down:
as §1

A further test addresses HSF1 (Homo sapiens, UniProt Q00613 1-529). The following applies: protein: recombinant; tags: N-terminal GST; chain copies: 3; dsDNA, one strand shown. The method, boiled down: as §1
The target in another test is T2, SPIC (Homo sapiens, UniProt Q8N5J4 1-248).
T2 sequence: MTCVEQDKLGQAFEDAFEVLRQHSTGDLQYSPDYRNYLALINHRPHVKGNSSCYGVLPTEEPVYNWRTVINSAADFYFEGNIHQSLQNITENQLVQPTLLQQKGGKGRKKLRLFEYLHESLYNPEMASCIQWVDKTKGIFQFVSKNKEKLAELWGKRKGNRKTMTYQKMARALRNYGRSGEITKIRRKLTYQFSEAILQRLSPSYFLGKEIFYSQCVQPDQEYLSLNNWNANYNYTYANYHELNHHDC
As to conditions: protein: recombinant; tags: N-terminal GST; dsDNA, one strand shown. The essentials: as §1

A further test has as its target ELF4 (Homo sapiens, UniProt Q99607 1-663). The following applies: protein: recombinant; tags: N-terminal GST; dsDNA, one strand shown. The method, boiled down: as §1
In the next test the target is T3, ELK4 (Homo sapiens, UniProt P28324-2 1-405).
T3 sequence: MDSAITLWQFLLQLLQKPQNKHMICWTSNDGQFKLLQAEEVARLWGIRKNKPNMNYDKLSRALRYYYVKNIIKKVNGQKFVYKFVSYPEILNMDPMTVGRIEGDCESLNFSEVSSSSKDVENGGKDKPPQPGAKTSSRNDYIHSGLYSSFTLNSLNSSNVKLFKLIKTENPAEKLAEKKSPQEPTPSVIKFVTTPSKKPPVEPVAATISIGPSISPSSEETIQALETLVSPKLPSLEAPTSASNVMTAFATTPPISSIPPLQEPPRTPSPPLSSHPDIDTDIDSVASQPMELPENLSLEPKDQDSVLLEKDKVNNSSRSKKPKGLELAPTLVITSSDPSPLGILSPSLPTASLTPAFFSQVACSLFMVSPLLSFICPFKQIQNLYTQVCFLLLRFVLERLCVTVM
The following applies: protein: recombinant; tags: N-terminal GST; dsDNA, one strand shown. The method, boiled down: as §1

The target of another test is T4, ETV2 (Homo sapiens, UniProt O00321 1-342).
T4 sequence: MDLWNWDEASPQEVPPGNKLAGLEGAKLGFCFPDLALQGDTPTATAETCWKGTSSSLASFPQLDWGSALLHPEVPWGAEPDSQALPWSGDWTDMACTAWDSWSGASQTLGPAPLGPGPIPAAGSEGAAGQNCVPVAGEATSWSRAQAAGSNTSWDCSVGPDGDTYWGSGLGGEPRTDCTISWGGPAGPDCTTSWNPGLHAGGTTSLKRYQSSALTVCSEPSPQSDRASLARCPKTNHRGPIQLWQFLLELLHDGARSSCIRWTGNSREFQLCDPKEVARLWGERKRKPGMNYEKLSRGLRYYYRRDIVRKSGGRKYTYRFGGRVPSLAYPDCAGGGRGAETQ
The following applies: protein: recombinant; tags: N-terminal GST; dsDNA, one strand shown. The essentials: as §1

Another test addresses T5, ELF3 (Homo sapiens, UniProt P78545 1-371).
T5 sequence: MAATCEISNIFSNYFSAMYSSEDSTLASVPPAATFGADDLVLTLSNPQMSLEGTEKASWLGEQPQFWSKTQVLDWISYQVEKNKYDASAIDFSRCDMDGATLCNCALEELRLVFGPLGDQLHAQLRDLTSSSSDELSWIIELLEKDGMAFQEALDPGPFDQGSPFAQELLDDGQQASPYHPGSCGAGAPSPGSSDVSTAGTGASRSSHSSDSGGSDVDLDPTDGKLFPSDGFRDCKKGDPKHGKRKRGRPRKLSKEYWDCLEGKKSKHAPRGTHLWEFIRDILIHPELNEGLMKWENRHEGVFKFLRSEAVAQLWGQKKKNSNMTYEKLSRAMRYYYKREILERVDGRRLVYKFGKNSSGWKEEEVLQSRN
The following applies: protein: recombinant; tags: N-terminal GST; dsDNA, one strand shown. The method, boiled down:
as §1

For another test, the target named is CRX (Homo sapiens, UniProt O43186 1-299). As to conditions: protein: recombinant; tags: N-terminal GST; dsDNA, one strand shown. The essentials: as §1
CRX, sequence (O43186 whole entry): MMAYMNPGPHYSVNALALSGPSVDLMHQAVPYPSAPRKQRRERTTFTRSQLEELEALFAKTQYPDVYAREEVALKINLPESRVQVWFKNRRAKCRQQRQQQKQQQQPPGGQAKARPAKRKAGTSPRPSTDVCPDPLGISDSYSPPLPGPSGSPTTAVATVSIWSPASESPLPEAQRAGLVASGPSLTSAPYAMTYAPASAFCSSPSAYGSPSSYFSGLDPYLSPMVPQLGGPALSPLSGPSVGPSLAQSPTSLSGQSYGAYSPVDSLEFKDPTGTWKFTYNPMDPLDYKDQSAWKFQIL
Another test has as its target ETV1 (Homo sapiens, UniProt P50549 1-477). The following applies: protein: recombinant; tags: N-terminal GST; dsDNA, one strand shown. The method, boiled down: as §1
The target in another test is T6, ERF (Homo sapiens, UniProt P50548 1-548).
T6 sequence: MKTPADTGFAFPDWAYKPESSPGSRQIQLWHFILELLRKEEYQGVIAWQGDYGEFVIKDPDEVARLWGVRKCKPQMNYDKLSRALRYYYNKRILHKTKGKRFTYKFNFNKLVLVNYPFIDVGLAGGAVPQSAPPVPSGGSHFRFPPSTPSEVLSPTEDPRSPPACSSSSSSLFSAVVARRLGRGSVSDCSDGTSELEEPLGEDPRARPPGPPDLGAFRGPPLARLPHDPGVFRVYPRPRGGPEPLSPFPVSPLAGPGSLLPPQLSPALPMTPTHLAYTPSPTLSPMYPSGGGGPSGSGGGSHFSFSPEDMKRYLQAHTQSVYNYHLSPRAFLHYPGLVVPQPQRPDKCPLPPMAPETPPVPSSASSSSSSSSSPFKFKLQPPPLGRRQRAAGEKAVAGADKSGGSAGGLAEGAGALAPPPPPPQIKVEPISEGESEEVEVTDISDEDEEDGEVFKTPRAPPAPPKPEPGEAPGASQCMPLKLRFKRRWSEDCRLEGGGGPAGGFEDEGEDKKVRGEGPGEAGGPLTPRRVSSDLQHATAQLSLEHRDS
As to conditions: protein: recombinant; tags: N-terminal GST; dsDNA, one strand shown. The method, boiled down: as §1

The target of the next test is T7, ETV3L (Homo sapiens, UniProt Q6ZN32 1-361).
T7 sequence: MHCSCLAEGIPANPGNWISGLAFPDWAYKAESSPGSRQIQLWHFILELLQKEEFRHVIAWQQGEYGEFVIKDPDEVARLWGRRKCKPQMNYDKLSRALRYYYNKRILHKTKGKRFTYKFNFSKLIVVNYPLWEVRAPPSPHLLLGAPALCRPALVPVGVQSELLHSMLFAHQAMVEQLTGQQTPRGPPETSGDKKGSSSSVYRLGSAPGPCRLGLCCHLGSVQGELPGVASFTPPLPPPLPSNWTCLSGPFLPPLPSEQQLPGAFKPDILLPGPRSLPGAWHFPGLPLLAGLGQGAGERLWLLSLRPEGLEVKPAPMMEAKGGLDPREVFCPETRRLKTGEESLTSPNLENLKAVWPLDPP
The following applies: protein: recombinant; tags: N-terminal GST; dsDNA, one strand shown. The essentials: as §1

The next test addresses T8, ETS2 (Homo sapiens, UniProt P15036 1-469).
T8 sequence: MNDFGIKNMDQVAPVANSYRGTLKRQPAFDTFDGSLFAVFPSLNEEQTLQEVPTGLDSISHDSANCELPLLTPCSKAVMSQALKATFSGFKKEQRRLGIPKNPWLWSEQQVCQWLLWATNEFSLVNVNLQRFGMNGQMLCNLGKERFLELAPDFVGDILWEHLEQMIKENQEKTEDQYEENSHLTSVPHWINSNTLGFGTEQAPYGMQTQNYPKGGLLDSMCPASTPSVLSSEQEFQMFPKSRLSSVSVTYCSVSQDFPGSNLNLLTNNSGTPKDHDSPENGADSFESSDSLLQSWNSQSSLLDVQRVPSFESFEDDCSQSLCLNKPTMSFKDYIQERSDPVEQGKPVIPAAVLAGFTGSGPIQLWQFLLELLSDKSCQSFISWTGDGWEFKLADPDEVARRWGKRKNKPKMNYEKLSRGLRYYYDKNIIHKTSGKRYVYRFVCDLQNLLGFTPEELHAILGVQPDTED
As to conditions: protein: recombinant; tags: N-terminal GST; dsDNA, one strand shown. The method, boiled down:
as §1

The next test concerns the target T9, SPDEF (Homo sapiens, UniProt O95238 1-335).
T9 sequence: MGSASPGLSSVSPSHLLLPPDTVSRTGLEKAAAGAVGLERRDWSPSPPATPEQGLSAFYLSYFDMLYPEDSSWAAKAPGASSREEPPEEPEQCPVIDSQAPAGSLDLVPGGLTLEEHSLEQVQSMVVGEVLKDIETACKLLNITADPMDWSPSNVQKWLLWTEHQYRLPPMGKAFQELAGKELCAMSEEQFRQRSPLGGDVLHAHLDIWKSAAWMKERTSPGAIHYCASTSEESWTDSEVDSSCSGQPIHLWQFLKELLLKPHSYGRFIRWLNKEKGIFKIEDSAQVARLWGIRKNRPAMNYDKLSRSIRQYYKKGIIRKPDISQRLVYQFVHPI
The following applies: protein: recombinant; tags: N-terminal GST; dsDNA, one strand shown. The method, boiled down: as §1

Another test concerns the target T10, ETV7 (Homo sapiens, UniProt Q9Y603 1-341).
T10 sequence: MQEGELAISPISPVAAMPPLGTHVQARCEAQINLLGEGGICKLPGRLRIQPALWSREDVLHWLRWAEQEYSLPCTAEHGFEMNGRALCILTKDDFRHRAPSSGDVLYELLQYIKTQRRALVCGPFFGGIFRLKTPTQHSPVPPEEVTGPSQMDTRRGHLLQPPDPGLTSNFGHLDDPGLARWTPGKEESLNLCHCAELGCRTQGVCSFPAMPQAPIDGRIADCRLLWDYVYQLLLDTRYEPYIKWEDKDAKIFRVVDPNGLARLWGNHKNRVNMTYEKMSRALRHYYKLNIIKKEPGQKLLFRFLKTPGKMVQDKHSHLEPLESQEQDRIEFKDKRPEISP
As to conditions: protein: recombinant; tags: N-terminal GST; dsDNA, one strand shown. The essentials: as §1

In a further test the target is T11, ELF5 (Homo sapiens, UniProt Q9UKW6-2 1-255).
T11 sequence: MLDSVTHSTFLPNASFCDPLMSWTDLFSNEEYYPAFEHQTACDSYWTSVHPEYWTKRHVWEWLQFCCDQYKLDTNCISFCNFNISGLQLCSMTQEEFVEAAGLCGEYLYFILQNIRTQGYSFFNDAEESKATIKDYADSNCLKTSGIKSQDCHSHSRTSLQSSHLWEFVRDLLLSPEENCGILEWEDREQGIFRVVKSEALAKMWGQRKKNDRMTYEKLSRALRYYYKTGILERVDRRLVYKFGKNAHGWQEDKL
As to conditions: protein: recombinant; tags: N-terminal GST; dsDNA, one strand shown. The essentials:
as §1

Another test concerns the target T12, ETV3 (Homo sapiens, UniProt P41162-2 1-143).
T12 sequence: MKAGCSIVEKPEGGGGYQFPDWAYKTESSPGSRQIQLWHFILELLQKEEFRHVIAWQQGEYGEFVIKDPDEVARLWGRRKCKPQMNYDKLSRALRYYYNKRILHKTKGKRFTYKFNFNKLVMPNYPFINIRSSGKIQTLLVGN
As to conditions: protein: recombinant; tags: N-terminal GST; dsDNA, one strand shown. The essentials:
as §1

For another test, the target named is ETV6 (Homo sapiens, UniProt P41212 1-452). As to conditions: protein: recombinant; tags: N-terminal GST; dsDNA, one strand shown. The method, boiled down:
as §1

ELF4, sequence (Q99607 whole entry): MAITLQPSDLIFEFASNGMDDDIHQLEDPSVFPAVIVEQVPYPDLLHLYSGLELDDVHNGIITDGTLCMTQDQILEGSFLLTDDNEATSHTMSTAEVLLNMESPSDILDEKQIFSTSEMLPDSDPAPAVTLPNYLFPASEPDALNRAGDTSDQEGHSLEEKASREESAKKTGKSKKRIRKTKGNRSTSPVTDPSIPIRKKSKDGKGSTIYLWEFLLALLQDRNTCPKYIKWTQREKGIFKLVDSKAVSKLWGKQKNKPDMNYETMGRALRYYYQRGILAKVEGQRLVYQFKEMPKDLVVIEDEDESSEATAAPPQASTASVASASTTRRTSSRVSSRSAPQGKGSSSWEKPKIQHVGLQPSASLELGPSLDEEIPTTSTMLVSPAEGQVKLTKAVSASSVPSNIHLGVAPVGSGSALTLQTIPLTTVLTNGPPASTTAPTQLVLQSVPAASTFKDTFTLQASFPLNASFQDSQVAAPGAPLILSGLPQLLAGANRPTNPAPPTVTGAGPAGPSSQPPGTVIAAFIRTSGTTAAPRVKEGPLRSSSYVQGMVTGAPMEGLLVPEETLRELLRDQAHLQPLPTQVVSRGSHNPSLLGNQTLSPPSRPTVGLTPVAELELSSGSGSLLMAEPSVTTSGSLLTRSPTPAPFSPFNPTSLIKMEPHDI
HSF1, sequence (Q00613 whole entry): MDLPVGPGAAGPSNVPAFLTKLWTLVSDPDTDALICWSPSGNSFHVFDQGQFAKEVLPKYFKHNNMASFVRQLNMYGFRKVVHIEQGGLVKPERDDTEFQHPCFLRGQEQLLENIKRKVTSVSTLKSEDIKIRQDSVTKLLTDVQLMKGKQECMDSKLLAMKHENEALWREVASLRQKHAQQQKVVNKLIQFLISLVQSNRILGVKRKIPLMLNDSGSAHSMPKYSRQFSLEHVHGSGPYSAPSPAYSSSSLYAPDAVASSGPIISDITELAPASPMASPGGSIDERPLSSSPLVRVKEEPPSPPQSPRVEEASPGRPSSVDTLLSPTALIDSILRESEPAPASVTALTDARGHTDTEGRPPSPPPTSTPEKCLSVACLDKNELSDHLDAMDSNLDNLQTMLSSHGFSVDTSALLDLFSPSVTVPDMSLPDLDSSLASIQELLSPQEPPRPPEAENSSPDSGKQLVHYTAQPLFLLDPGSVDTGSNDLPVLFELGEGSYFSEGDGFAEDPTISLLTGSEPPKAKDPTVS
ETV1, sequence (P50549 whole entry): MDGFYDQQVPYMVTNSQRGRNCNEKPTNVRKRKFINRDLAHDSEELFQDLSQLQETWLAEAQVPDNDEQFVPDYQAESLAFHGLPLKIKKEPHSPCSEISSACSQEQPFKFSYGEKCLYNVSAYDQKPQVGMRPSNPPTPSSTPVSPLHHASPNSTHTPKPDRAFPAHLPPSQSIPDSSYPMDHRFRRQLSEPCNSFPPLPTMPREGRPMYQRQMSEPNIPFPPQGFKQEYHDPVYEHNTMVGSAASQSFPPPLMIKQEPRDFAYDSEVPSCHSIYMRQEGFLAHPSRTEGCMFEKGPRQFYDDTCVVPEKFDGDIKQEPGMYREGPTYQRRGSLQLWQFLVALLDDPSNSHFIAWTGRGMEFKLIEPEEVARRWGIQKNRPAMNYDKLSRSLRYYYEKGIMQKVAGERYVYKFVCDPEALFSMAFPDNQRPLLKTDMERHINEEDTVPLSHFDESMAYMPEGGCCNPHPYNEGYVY
ETV5, sequence (P41161 whole entry): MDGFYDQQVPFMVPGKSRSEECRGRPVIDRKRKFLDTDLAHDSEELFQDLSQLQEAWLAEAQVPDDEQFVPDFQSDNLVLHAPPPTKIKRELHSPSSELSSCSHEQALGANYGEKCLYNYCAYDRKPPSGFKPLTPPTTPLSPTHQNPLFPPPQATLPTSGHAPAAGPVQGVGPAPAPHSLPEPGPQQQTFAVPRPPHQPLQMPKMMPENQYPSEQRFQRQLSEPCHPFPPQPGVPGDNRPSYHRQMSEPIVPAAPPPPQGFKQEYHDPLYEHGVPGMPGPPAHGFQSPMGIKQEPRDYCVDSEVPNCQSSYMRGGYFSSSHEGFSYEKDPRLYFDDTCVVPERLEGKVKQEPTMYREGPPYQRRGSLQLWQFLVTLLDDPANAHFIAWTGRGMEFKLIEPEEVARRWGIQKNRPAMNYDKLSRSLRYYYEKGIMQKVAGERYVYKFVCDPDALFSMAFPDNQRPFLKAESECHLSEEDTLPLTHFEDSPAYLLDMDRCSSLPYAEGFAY
ETV6, sequence (P41212 whole entry): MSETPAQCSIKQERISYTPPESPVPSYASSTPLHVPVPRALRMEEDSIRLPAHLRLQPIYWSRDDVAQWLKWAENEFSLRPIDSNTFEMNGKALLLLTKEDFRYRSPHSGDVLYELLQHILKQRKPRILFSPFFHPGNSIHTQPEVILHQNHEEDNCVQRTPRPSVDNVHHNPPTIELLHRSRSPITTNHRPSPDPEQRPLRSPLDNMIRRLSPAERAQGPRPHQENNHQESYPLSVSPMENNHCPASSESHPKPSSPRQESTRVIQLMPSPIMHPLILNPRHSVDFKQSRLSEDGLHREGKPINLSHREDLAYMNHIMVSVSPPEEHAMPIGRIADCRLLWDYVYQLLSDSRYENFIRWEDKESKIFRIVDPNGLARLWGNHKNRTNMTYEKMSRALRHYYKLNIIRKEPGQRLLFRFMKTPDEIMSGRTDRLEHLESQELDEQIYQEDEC

TCTTGG: the binding signal in the test with FEV was 1.3 fold enrichment (6-mer frequency, TF over GST control); with ETV5, 1.32 fold enrichment (6-mer frequency, TF over GST control); in the test with HSF1, 1.39 fold enrichment (6-mer frequency, TF over GST control); in the test with SPIC, 1.47 fold enrichment (6-mer frequency, TF over GST control); with ELF4, 1.39 fold enrichment (6-mer frequency, TF over GST control); in the test with ELK4, 1.41 fold enrichment (6-mer frequency, TF over GST control). Further, the binding signal with ETV2 is 1.22 fold enrichment (6-mer frequency, TF over GST control); with ELF3, 1.41 fold enrichment (6-mer frequency, TF over GST control); in the test with CRX it was 1.32 fold enrichment (6-mer frequency, TF over GST control); with ETV1 it was 1.23 fold enrichment (6-mer frequency, TF over GST control); in the test with ERF, 1.4 fold enrichment (6-mer frequency, TF over GST control); with ETV3L, 1.43 fold enrichment (6-mer frequency, TF over GST control). Moreover, the binding signal with ETS2 is 1.27 fold enrichment (6-mer frequency, TF over GST control); with SPDEF, 1.27 fold enrichment (6-mer frequency, TF over GST control); with ETV7 it was 1.38 fold enrichment (6-mer frequency, TF over GST control); in the test with ELF5, 1.31 fold enrichment (6-mer frequency, TF over GST control); with ETV3 it was 1.29 fold enrichment (6-mer frequency, TF over GST control); with ETV6, 1.19 fold enrichment (6-mer frequency, TF over GST control).
